Hits are enriched below; roughly 4.8% of the tested compounds scored in any of these assays.
ssDAF12 agonist = S. stercoralis DAF-12 activation, primary screen | activation, % at 6.8 µM | hit rate 1% among 370,000 | AID 652126 | HEK293 ssDAF-12/GRIP1 lit1-tk-luc reporter, luminescence; % of 3 µM dafachronic acid response;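 active = activation above the mean over all tested compounds plus 3 SD, cut at about 0.9% in these data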;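 also: 0% = DMSO-only wells and 100% = 3 µM delta7-dafachronic acid wells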
DAX1 inh-1 = inhibitors of human orphan nuclear receptor DAX1 (NR0B1); P51843; hit rate 0.99% among 340,000; HEK293 Gal4-DAX1 luciferase reporter, luminescence; inhibition, % at 6.75 µM;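 active = inhibition above the mean over all tested compounds plus 3 SD, cut at about 4.2% in these data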;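 also: 0% = DAX1-transfected cells with DMSO and 100% = empty-vector control cells with DMSO; inhibition shows as a rise in luminescence from relieved DAX1 repression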
Target sequence (P51843 207-470 limits assumed): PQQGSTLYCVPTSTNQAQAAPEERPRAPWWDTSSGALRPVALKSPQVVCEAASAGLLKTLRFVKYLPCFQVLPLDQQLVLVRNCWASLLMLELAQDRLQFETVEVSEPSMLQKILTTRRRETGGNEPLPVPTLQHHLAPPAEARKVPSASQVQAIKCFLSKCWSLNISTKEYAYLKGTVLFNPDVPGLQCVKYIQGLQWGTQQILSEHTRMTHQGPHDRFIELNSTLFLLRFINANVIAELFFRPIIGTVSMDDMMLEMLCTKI
hgDAF-12 ag = hgDAF-12 agonism, primary luciferase screen | HEK293 GAL4-hgDAF12 UAS-luciferase reporter, agonist luminescence; normalized to butyrate control | hit rate 1.8% among 370,000 | activation, % at 6.8 µM;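 active = activation above a cutoff set at the mean of all screened compounds plus 3 SD, cut at about 10% in these data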;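 also: 0% = DMSO wells and 100% = sodium butyrate wells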
hcDAF12 agonist = H. contortus DAF-12 activation, primary screen. activation, % at 6.8 µM. AID 652067. hit rate 1.4% among 370,000. HEK293 hcDAF-12 lit1-tk-luc reporter, luminescence; 0% DMSO, 100% Δ7-dafachronic acid;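 active = activation above the mean of all tested compounds plus 3 SD, cut at about 5.5% in these data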;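 also: 100% = response to 3 µM Δ7-dafachronic acid high control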
SMARCA2 activ = SMARCA2 function activation, primary screen | MG213 cells, MMTV-luciferase reporter, dexamethasone, overnight | activation, % at 9.1 µM | hit rate 1% among 370,000; in the data active = activation above about 7.8%;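 also: 0% = vehicle wells and 100% = reference activator wells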
DAX1 inh-2 = DAX1 (NR0B1) inhibition, primary screen | HEK293T StAR-luciferase reporter, SF-1/DAX-1 repression relief | inhibition, % at 6.8 µM | hit rate 1.1% among 370,000 | AID 652010;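 active = inhibition above the mean over all tested compounds plus 3 SD, cut at about 3.6% in these data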;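 also: 0% = DAX-1 cells with DMSO and 100% = cells lacking DAX-1 with DMSO; higher inhibition means more luminescence from relief of DAX-1 repression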
Numbers without * were called inactive.

COc1cc2c(cc1OC)C(C)N(C(=O)c1cc(Cl)nc(Cl)c1)CC2 (centres undefined) was read as ssDAF12 agonist -1, DAX1 inh-1 -4, hgDAF-12 ag 4, hcDAF12 agonist -4, SMARCA2 activ -2 and DAX1 inh-2 -1.
`COc1cc(/C=C2/CC/C(=C/c3ccc(O)c(OC)c3)C2=O)ccc1O` gave ssDAF12 agonist -2, DAX1 inh-1 0, hgDAF-12 ag -3, hcDAF12 agonist -2, SMARCA2 activ -3 and DAX1 inh-2 0.
For O=c1c2ccccc2oc2ccc(Oc3ccccc3)cc12 the results were ssDAF12 agonist 0, DAX1 inh-1 5.1*, hgDAF-12 ag 9, hcDAF12 agonist 3, SMARCA2 activ 6 and DAX1 inh-2 2.
For CCCC(=O)Nc1ccc(NC(=O)c2ccccc2F)cn1 the results were ssDAF12 agonist 1, DAX1 inh-1 1, hgDAF-12 ag 3, hcDAF12 agonist -1, SMARCA2 activ -2 and DAX1 inh-2 0.
For COc1ccc(NS(=O)(=O)c2cccc(C(=O)NCC(c3ccc(OC)cc3)N3CCCCC3)c2)cc1 (centres undefined) the results were ssDAF12 agonist -1, DAX1 inh-1 0, hgDAF-12 ag -3, hcDAF12 agonist 0, SMARCA2 activ 1 and DAX1 inh-2 2.
Screening O=C(CNC(=S)N(Cc1ccccc1)Cc1cccs1)NCc1ccc(F)cc1 returned ssDAF12 agonist -2, DAX1 inh-1 -1, hgDAF-12 ag -4, hcDAF12 agonist 6.4*, SMARCA2 activ -4 and DAX1 inh-2 -1.
Screening Oc1ccc(-c2cn3ccccc3n2)cc1O returned ssDAF12 agonist 0, DAX1 inh-1 1, hgDAF-12 ag 8, hcDAF12 agonist 6.1*, SMARCA2 activ 2 and DAX1 inh-2 2.
For O=C1C(c2ccccc2)=NCCN1C(c1ccc(F)cc1)c1nc2ccccc2[nH]1 (centres undefined) the results were ssDAF12 agonist 0, hgDAF-12 ag 2, hcDAF12 agonist 6.1*, SMARCA2 activ 5 and DAX1 inh-2 0.
Screening CN(C)c1ccc(N/C=C/C(=O)C(C)(C)C)cc1 returned ssDAF12 agonist -1, DAX1 inh-1 0, hgDAF-12 ag 1, hcDAF12 agonist 1, SMARCA2 activ 1 and DAX1 inh-2 0.
`C/C(=N\NC(=O)c1cc(C)nc2ccc(C)cc12)c1ccncc1` gave ssDAF12 agonist 0, DAX1 inh-1 -1, hgDAF-12 ag -1, hcDAF12 agonist 0, SMARCA2 activ -5 and DAX1 inh-2 -4.
`O=C(CN1CCOCC1)NN1CC(=O)N(c2ccc(Cl)cc2)CC1=O` gave ssDAF12 agonist -1, DAX1 inh-1 5.6*, hgDAF-12 ag 0, hcDAF12 agonist 0, SMARCA2 activ 2 and DAX1 inh-2 0.
`CC(C)CC(=O)NC(=S)Nc1cccc(NC(=O)c2ccccc2)c1` gave ssDAF12 agonist -2, DAX1 inh-1 7.3*, hgDAF-12 ag -2, hcDAF12 agonist -3, SMARCA2 activ -3 and DAX1 inh-2 -1.
For COC(=O)c1ccccc1NC(=O)c1sc(Cl)nc1C the results were ssDAF12 agonist -1, DAX1 inh-1 0, hgDAF-12 ag -2, hcDAF12 agonist 0, SMARCA2 activ -1 and DAX1 inh-2 -1.
Screening CC(C)CNC(=O)CN(C)S(=O)(=O)c1ccc(F)cc1 returned ssDAF12 agonist -1, DAX1 inh-1 1, hgDAF-12 ag -1, hcDAF12 agonist 4, SMARCA2 activ -5 and DAX1 inh-2 0.
Screening Cc1ccc(S(=O)(=O)N2CCOC2C(Cl)(Cl)Cl)cc1 (centres undefined) returned ssDAF12 agonist 1.2*, DAX1 inh-1 0, hgDAF-12 ag -4, hcDAF12 agonist -2, SMARCA2 activ -6 and DAX1 inh-2 0.
`Clc1cnc(N/N=C/c2cccs2)c(Cl)c1` gave ssDAF12 agonist 1.0*, DAX1 inh-1 3, hgDAF-12 ag 9, hcDAF12 agonist 1, SMARCA2 activ 5 and DAX1 inh-2 2.
Screening Cc1ccc2nc(CN(C)C(=O)[C@H]3O[C@@H](n4ccc(N)nc4=O)[C@H](O)[C@@H]3O)[nH]c2c1 returned ssDAF12 agonist -1, hgDAF-12 ag -1, hcDAF12 agonist 0, SMARCA2 activ -3 and DAX1 inh-2 0.

Compound activity as filed in PubChem BioAssay.
